# Screening results: PubChem BioAssay, several laboratories
# esBAF inh: Bmi1 luciferase reporter increase in mESCs, primary screen, esBAF inhibitor project, mouse ES cells, Bmi1 luciferase knock-in, single point; 24 h; 100% = twice the neutral-well signal; reporter increase, % at 12.5 µM; actives 2% (n = 350,000); AID 602393, 2012; in the data active = activation above about 40%; inconclusive = no clear call, values can overlap the other calls;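 note: 0% = median of the plate's neutral control wells and 100% = double that signal; a rise in the Bmi1 reporter signal indicates esBAF inhibition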
# dFosB activator: activators of delta FosB homodimer, primary screen, biochemical, fluorescence polarization, TAMRA-CDK5 oligo, single point; Protein FosB (Mus musculus), P13346; purified delta FosB; percent of positive-control signal above neutral wells; activation, % at 25 µM; actives 0.99% (n = 340,000);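 active = mean activation above about 17%, with every replicate also reaching it, limit read from the data, passing the limit was not always enough; inconclusive = only one of the two conditions met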
# Target sequence (P13346 whole entry, looked up): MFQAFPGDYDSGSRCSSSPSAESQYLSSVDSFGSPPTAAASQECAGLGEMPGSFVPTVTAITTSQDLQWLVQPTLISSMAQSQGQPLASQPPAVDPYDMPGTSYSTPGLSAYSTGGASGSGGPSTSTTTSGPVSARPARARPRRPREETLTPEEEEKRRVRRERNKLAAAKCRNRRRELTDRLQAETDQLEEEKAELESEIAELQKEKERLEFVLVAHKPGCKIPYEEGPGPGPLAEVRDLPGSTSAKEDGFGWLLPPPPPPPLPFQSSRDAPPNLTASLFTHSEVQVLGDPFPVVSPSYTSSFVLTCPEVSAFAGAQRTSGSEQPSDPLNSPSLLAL
# CDK5 p35 inh: inhibitors of human CDK5/p35 kinase, primary screen, biochemical, single concentration | Cyclin-dependent kinase 5 (Homo sapiens) + Cyclin-dependent kinase 5 activator 1 (Homo … | Recombinant CDK5/p35, ADP-Glo luminescence, 60 min | inhibition, % at 10 µM | actives 0.01% (n = 330,000) | AID 488839, 2010;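 active = highest replicate inhibition of at least 50% and at least 75% of replicates reaching 50%; inconclusive = only one of the two criteria met; inactive = both criteria failed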;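 note: plate controls were DMSO neutral control for no effect and GW8510 at 10 µM for full effect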
# SMARCA2 act: SMARCA2 (BRM) function activators, primary screen, cell-based, luminescence, high throughput; activation, % at 9.1 µM; AID 652017, 2013; actives 1% (n = 370,000); MG213 cells, MMTV-luciferase reporter, dexamethasone, overnight; in the data active = activation above about 7.8%;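 note: 0% = vehicle wells and 100% = reference activator wells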
# Rtt109 Vps75: inhibitors of C. albicans Rtt109/Vps75 HAT, primary screen, biochemical, ThioGlo CoA-SH fluorescence, plate reader. Histone acetyltransferase RTT109 (Candida albicans (strain SC5314 / ATCC MYA-2876)), …. inhibition, % at 34.9 µM. purified Rtt109/Vps75, 4 h. actives 0.16% (n = 330,000);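 active = inhibition of at least 50% in every replicate; inconclusive = best replicate reaches 50% inhibition but some replicates fall short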
# DYRK1A inh: rat Dyrk1A kinase inhibitors, primary screen, biochemical, single point, plate reader. actives 0.43% (n = 310,000). Dual specificity tyrosine-phosphorylation-regulated kinase 1A (Rattus norvegicus), Q63470. inhibition, % at 12.5 µM. ADP-Glo luminescence, NFATc1 peptide. AID 504441, 2011; in the data active = inhibition above about 50%;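 note: plate controls were vehicle with enzyme for no effect and no enzyme for full effect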
# An asterisk follows results filed as active; u = inconclusive; x = no result given. In the library only some 3.2% were active in any assay of this set; here they are far more common.
SMILES,esBAF inh,dFosB activator,CDK5 p35 inh,SMARCA2 act,Rtt109 Vps75,DYRK1A inh
NS(=O)(=O)c1ccc(NC(=O)COc2ncnc3c2cnn3-c2ccccc2)cc1,-4,21*,-5,-1,-4,1
FC(F)(F)c1ccccc1Cc1c(-c2cccc(Br)c2)nc2ccc(Cl)cn12,9,x,x,-1,x,x
C=CCSc1n[nH]c(-c2ccc(OC)cc2)n1,54*,2,0,4,-9,10
Cc1cc(C)c(-n2nnnc2SCC(=O)c2cccs2)c(C)c1,-5,-6,0,-5,60*,-8
Cc1cn(-c2ccc(Br)cc2)[nH]c1=O,52*,15,2,3,7,2
COc1ccc(C(O)c2ncc(C(F)(F)F)cc2Cl)cc1 (centres undefined),-2,0,-1,2,-9,0
COc1ccccc1-c1cnc2c(c1)C(=O)N([C@H](C)CO)C[C@H](C)[C@H](CN(C)CC1CCOCC1)O2,-2,x,x,x,x,x
Cc1noc(C)c1NC(=O)N(C)C[C@H]1OCCCC[C@@H](C)Oc2ccc(NC(=O)NC3CCCCC3)cc2C(=O)N([C@H](C)CO)C[C@@H]1C,1,x,x,x,x,x
O=C(C[C@H]1C[C@@H]2c3cc(NC(=O)NC4CCCC4)ccc3O[C@@H]2[C@@H](CO)O1)NCc1ccc(Oc2ccccc2)cc1,23,x,x,x,x,x
CCC1CCCCN1C(=O)COC(=O)c1n[nH]c2ccccc12 (centres undefined),7,6,0,1,-7,18
CSc1ccc(-c2sc(Nc3ccccc3)n[n+]2-c2ccccc2)cc1,x,0,0,x,-3,8
Oc1ccccc1/C=N/Nc1cccc2cccnc12,50*,-10,1,3,2,-3
Cc1ccc2nc(N3C(=O)C(O)=C(C(=O)c4cc5ccccc5o4)C3c3cccs3)sc2c1 (centres undefined),45*,-7,0,x,-7,2
O=C(C[C@@H]1CC[C@@H]2[C@H](COC[C@H](O)CN2Cc2cccc(-c3ccncc3)c2)O1)N1CCN(c2ccccc2)CC1,-18,x,x,x,x,x
CCOc1ccc(OCc2ccc(C(=O)N(CC)CC)cc2)cc1,78*,-9,-1,-1,-4,-4
Cc1csc(NC(=O)c2ccoc2C)n1,42*,-3,8,6,-1,28
CCCC#Cc1ccc2c(c1)O[C@H](CN(C)C(=O)CN(C)C)[C@@H](C)CN([C@@H](C)CO)S2(=O)=O,2,x,x,x,x,x
C[C@@H]1CN([C@H](C)CO)C(=O)c2ccccc2-c2ccccc2CO[C@@H]1CN(C)C(=O)Nc1cccc(C(F)(F)F)c1,2,x,x,x,x,x
CCC(=O)Nc1ccc2nc(C3CC3)n(Cc3ccccc3)c(=O)c2c1,x,-3,-1,4,0,-7
C[C@H](CO)N1C[C@H](C)[C@H](CN(C)Cc2ccncc2)Oc2c(NC(=O)Nc3cccc4ccccc34)cccc2C1=O,2,x,x,x,x,x
COc1cccc(-c2cc3nc(Nc4ccc(OC)c(OC)c4)n(C)c(=O)c3s2)c1,53*,x,x,1,x,x
C#CCSc1nnc(-c2ccc(C)cc2)o1,u,-8,1,4,6,-7
O=C(NCc1cccnc1)c1cc(-c2ccccc2)on1,47*,-2,-2,3,x,-1
C[C@@H]1CN([C@H](C)CO)C(=O)c2cc(-c3ccccc3F)cnc2O[C@@H]1CN(C)Cc1cccc(C(=O)O)c1,-1,x,x,x,x,x
O=C(Nc1ccc2c(c1)CCC2)c1cccc(F)c1,x,5,-1,6,-11,0
SMILES,esBAF inh,dFosB activator,CDK5 p35 inh,SMARCA2 act,Rtt109 Vps75,DYRK1A inh
CC(C)(C)c1ccc(C(=O)c2cn[nH]c2-c2ccccc2O)cc1,63*,-3,1,4,3,7
COc1ccc2oc3ccccc3c(=O)c2c1,48*,-3,1,5,-7,10
Cc1ccccc1C(=O)c1cccn1CC(=O)NCc1ccccc1Cl,57*,-1,0,3,1,0
COc1ccc(OC)c(CNc2ccc3c(c2)CCC3)c1,46*,-9,2,-1,0,3
CC(=O)Oc1ccc2c(c1)C(=O)c1ccccc1CO2,x,-8,0,1,3,44
COC(=O)c1ccc(NC(=O)c2ccc(NC(=O)c3ccco3)cc2)cc1,9,122*,-2,-1,-17,-2
Cc1nn(CC(=O)Nc2ccc3c(c2)nc2n3CCN(C3CCCCC3)C2)c(=O)c2ccccc12,4,27*,0,-1,10,x
O=C1c2ccccc2NC(c2cccc([N+](=O)[O-])c2)N1CCc1ccccc1 (centres undefined),46*,0,3,4,3,1
COc1ccc(C(=O)Nc2nnc(-c3ccc(F)cc3)s2)c(OC)c1,4,0,-1,0,-4,6
CCN1C(=O)/C(=C/C=C2\N(CC)c3cc(S(=O)(=O)N(C)C)ccc3N2c2ccccc2)SC1=S,x,91*,2,-3,37,1
O=C(NCc1ccc2c(c1)OCO2)Nc1cccc(Cl)c1,67*,5,0,6,-5,-4
N#CC(=C1CCCC1)c1nc(-c2cc3ccccc3oc2=O)cs1,108*,-3,-1,4,4,-6
c1ccc(-c2noc(C34CC5CC(CC(C5)C3)C4)n2)nc1,53*,-7,0,1,-3,-3
CCCC(=O)Nc1ccc2c(c1)C(=O)N(C)C[C@H](OC)[C@@H](C)CN(S(=O)(=O)c1cn(C)cn1)[C@H](C)CO2,3,x,x,x,x,x
O=C(/C=C/c1ccc(Cl)cc1)NCc1ccncc1,-3,-3,-3,-1,53*,-14
COc1cc(N=Nc2cccc(S(N)(=O)=O)c2)c2ccccc2c1N,4,-8,10,3,0,58*
CCC(c1ccccc1)c1nc(-c2ccccn2)no1 (centres undefined),47*,5,0,0,-4,-6
O=C(O)c1ccc(Sc2nnnn2-c2ccccc2)c([N+](=O)[O-])c1,-3,-3,-1,-5,18,14
